Laboratory results: PubChem BioAssay
The source made the active and inactive calls.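 The calls were made as follows, unless noted: active = compounds whose cell count with miR-34 switched on is under 0.7 times the count with it off; inactive = the rest.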

What was measured:
[1] = viability loss with induced miR-34 in A549 – imaging, A549 dox-inducible miR-34, nuclei and caspase counts, primary screen (AID 1347080); settings: A549 miR-34 inducible, Hoechst nuclei count, 48 h
[2] = MELAS cybrid and Rieske KO viability enhancers – cell-based, MELAS cybrids, Rieske KO mouse fibroblasts, CellTiter-Glo, primary screen (AID 1508586;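 active = mean z-score across replicates of 1.96 or higher in either the MELAS or the Rieske mutant cell line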;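 also: z relative to plate mean and SD of compound and empty wells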); settings: low glucose
[3] = galactose survival enhancers in mitochondrial complex I cybrids – cell-based, galactose medium, ATP luminescence, primary screen (AID 1645843;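 active = z-score of at least 1.8 in each of two replicates, scored against plate mean and spread of sample wells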;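 also: positive z means more ATP and so rescue of galactose-driven cybrid death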); settings: complex I mutant cybrid cells, 72 h, stronger effect = higher value
[4] = biological target: NAD(+) hydrolase SARM1 (Homo sapiens) (UniProt Q6SZW1); assay: blocking NAD cleavage by SARM1 SAM-TIR – cell lysate, NAD-Glo luminescence (AID 1508614;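 active = compound whose remaining NAD level is above about 45 nM, limit read from the data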;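 also: higher remaining NAD means stronger inhibition of SARM1 NADase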); settings: SAM-TIR HEK293T lysate NADase, at 1 µM, stronger effect = higher value
Sequence of NAD(+) hydrolase SARM1 (Homo sapiens) (Q6SZW1 whole entry, looked up): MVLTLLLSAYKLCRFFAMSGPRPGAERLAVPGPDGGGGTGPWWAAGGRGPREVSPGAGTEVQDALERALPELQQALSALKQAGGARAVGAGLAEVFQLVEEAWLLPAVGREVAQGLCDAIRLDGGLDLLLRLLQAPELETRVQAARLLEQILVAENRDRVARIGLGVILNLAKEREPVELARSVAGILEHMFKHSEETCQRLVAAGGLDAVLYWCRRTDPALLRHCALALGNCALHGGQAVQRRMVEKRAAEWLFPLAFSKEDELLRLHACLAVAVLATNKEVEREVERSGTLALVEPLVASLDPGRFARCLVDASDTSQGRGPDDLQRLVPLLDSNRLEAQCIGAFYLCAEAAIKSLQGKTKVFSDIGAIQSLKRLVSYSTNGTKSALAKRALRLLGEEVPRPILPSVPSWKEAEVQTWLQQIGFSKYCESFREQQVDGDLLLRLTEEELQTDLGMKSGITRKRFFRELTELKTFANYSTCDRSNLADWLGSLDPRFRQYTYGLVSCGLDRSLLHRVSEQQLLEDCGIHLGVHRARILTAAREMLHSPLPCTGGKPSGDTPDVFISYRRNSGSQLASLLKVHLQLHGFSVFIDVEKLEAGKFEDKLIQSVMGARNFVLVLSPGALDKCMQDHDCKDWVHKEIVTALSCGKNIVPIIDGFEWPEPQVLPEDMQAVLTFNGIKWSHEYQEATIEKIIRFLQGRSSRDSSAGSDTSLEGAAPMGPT

[5] = stronger effect = lower value, cell number ratio, induced over uninduced
[6] = measured here: relative caspase fold change +Dox/-Dox
[7] = measured here: total cells with miR-34 induction, stronger effect = lower value
[8] = measured here: total cells without miR-34 induction
[9] = MELAS cybrid survival, CellTiter-Glo 48 h, stronger effect = higher value
[10] = Rieske KO mouse fibroblast survival, CellTiter-Glo 72 h

| SMILES | fold change [1, 5] | fold change [1, 6] | cell count [1, 7] | cell count [1, 8] | z-score [2, 9] | z-score [2, 10] | z-score [3] | remaining NAD [4] |
| --- | --- | --- | --- | --- | --- | --- | --- | --- |
| O=C(O)c1ccccc1C(=O)O | 0.874 (inactive) | 0.755 | 8620 | 9850 | -0.0339 (inactive) | -0.338 | 0.455 (inactive) | – |
| N#Cc1ccc2[nH]cc(CCCCN3CCN(c4ccc5oc(C(N)=O)cc5c4)CC3)c2c1 | 0.968 (inactive) | 0.515 | 6440 | 6650 | -0.594 (inactive) | -0.181 | – | 10 nM (inactive) |
| CN(Cc1cnc2ccccc2n1)C(=O)Nc1n[nH]c(-c2ccco2)n1 | 0.886 (inactive) | 0.927 | 8010 | 9030 | -0.974 | 3.4 | 0.175 (inactive) | – |
